Data on 19 compounds can be found in PubChem BioAssay (NCATS).

Results filed as inconclusive are left out. For some of these results: Results with a measured potency or affinity are listed apart. Calls of active or inactive are those of the source. Unless noted, how the calls were made is not given here.

The conditions of assay [1]: Ebola virus entry assay, green fluorescence channel.
For assay [2] the following is noted: Ebola virus entry assay, blue channel fluorescence.
The conditions of assay [3]: Ebola virus entry assay, ratio channel.
The conditions of assay [4]: Ebola virus entry assay, reporter ratio channel; Channel type: primary.
Assay [5] in a line: qHTS assay for measurement of the activity of small molecule inhibitors on Zika virus induced Caspase-3 activity in human iPSC derived neural progenitor cells (hNPCs) (AID 1224857; active means well fitted curve in the direction sought with a large enough effect; an effect the other way counts as inactive or inconclusive; further: % of control where 0% means no effect; nearly all actives have a fitted effect of over 65% in size). Particulars: hNPCs ZIKV-induced caspase-3/7, Caspase-Glo luminescence, 6 h; series mostly up to 45.7 µM. A digest of the protocol:
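Caspase-3/7 induction by a 6-hour ZIKV infection was quantified with a luminescent Caspase-Glo 3/7 reagent incubated 30 minutes at room temperature. Compounds were preincubated with hNPCs for 1 hour; inhibition was calculated against uninfected and infected control wells.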

Assay [6] can be described thus: qHTS assay for measurement of the activity of small molecule inhibitors on Zika virus induced Caspase-3 activity in human astrocytoma cells (AID 1224859; active means well fitted curve in the direction sought with a large enough effect; an effect the other way counts as inactive or inconclusive;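 further: plate controls were ZIKV-infected untreated cells for no effect and uninfected cells for full effect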). The note with it: SNB-19 ZIKV-induced caspase-3/7, luminescence, 6 h; series mostly up to 45.7 µM. A digest of the protocol:
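In SNB-19 cells plated at 250 cells/well and grown 16-20 h, compounds were applied 1 h before ZIKV (2 FFU/cell). Six hours later caspase-3/7 luminescence was recorded.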

The nature of assay [7]: qHTS assay to identify small molecule inhibitors of chordoma cells - UCH-1 (AID 1259355; active means well fitted curve in the direction sought with a large enough effect; an effect the other way counts as inactive or inconclusive; further: nearly all actives have a fitted effect of over 55% in size; further: potency means the concentration at half of the fitted maximal effect). Particulars: UCH-1 chordoma viability, CellTiter-Glo, 48 h, combination; series mostly up to 46.1 µM. An outline of the steps: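 800 cells/well, overnight attach; compounds pinned at 15 concs, then auranofin/camptothecin/doxorubicin/rubitecan/topotecan combo added; 48hr 37 C, 5% CO2; CellTiter-Glo, 30min RT, luminescence.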

Assay [8] in a line: qHTS assay to identify small molecule inhibitors of chordoma cells - UCH-2 (AID 1259356; active means well fitted curve in the direction sought with a large enough effect; an effect the other way counts as inactive or inconclusive; further: potency means the concentration at half of the fitted maximal effect). The note with it: UCH-2 chordoma viability, CellTiter-Glo ATP luminescence, 48 h; series mostly up to 46.1 µM.
For assay [9] the following is noted: Ebola virus entry assay, green channel fluorescence.
The conditions of assay [10]: Ebola virus entry assay, blue channel (ratio component).
Assay [11] is described as follows: Immunotoxin (HA22) sensitization/mitigation study. Vehicle arm (PBS) (AID 1159510). Particulars: cancer cells viability with PBS vehicle (HA22 study); series mostly up to 46.1 µM.
A short description of assay [12]: Immunotoxin (SS1P) sensitization/mitigation study. Vehicle arm (DMEM) (AID 1159513). Particulars: cell viability with vehicle (DMEM); series mostly up to 46.1 µM.
Assay [13] in a line: High-throughput drug toxicity screening in the BPDCN cell line Gen2.2 (AID 1224824).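 Further: cells exposed to compounds for 48 h before reading.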 The note with it: Gen2.2 BPDCN cells; at 45.8 µM (top of the series). A digest of the protocol:
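CellTiter-Glo luminescence read after 48 h compound exposure at 37 C defines viability; percent activity set with DMSO as 100% and bortezomib (9.2 uM final) as 0%. 500 exponentially growing cells per well, RPMI plus 10% FBS.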

Assay [14] is described as follows: High-throughput drug toxicity screening in the BPDCN cell line Cal-1 (AID 1224825). The note with it: Cal-1 BPDCN cell viability, qHTS; at 45.8 µM (top of the series). An outline of the steps: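 Percent activity derived from CellTiter-Glo luminescence, scaling DMSO to 100% and 9.2 uM final bortezomib to 0%. BPDCN Cal-1 cells (500/well, RPMI plus 10% FBS) incubated with compounds 48 hours at 37C before reading.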
In general terms: Quantitative high-throughput screening tests each substance at several concentrations.

The nature of assay [15]: qHTS Screen of the MIPE 4.0 Collection Against Ewings Sarcoma (RDES) (AID 1259252; active means well fitted curve in the direction sought with a large enough effect; an effect the other way counts as inactive or inconclusive;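 further: 100% = DMSO-treated cells and 0% = medium-only wells without cells; nearly all actives have a fitted effect of over 35% in size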). Particulars: RD-ES Ewing sarcoma viability, CellTiter-Glo, 48 h; series mostly up to 45.8 µM. A digest of the protocol:
(§1)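 Cells plated in serum-containing RPMI (5% FBS) and treated with compound dilutions for 48 h. Readout luminescent viability; normalization relied on vehicle (no inhibition) and media-only columns (full inhibition).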

A short description of assay [16]: qHTS Screen of the MIPE 4.0 Collection Against Ewings Sarcoma (TC71) (AID 1259253; active means well fitted curve in the direction sought with a large enough effect; an effect the other way counts as inactive or inconclusive;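 further: 100% = DMSO-treated cells and 0% = medium-only wells without cells; nearly all actives have a fitted effect of over 40% in size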). Particulars: TC71 Ewing sarcoma viability, CellTiter-Glo, 48 h; series mostly up to 45.8 µM. An outline of the steps: as §1
A short description of assay [17]: qHTS Screen of the MIPE 4.0 Collection Against Ewings Sarcoma (EW8) (AID 1259255; active means well fitted curve in the direction sought with a large enough effect; an effect the other way counts as inactive or inconclusive;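 further: 100% = DMSO-treated cells and 0% = medium-only wells without cells; nearly all actives have a fitted effect of over 35% in size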). The note with it: EW8 Ewing sarcoma viability, CellTiter-Glo, 48 h; series mostly up to 45.8 µM. An outline of the steps:
as §1

Assay [18] is described as follows: Identifying Small Molecule Inhibitors of Pancreatic Cancer Stem Cells (A2780, Spheroid) (AID 1259357; active means well fitted curve in the direction sought with a large enough effect; an effect the other way counts as inactive or inconclusive;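 further: spheroids pre-formed over 14 days in stem cell medium on hydrogel; compound exposure lasted 48 h before the ATP luminescence read; 100% = DMSO treated cells and 0% = wells without cells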). Particulars: series mostly up to 46.1 µM. A digest of the protocol: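 Spheroids grown 14 days in stem cell media on hydrogel-coated nonadherent plates; 2D lines seeded directly. Compounds added after 4 h attachment, 48 h at 37C, 5% CO2; CellTiter-Glo luminescence normalized to DMSO (no inhibition) and no-cell wells (full inhibition).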

Assay [19] is described as follows: Identifying Small Molecule Inhibitors of Pancreatic Cancer Stem Cells (SN12C, Adherent) (AID 1259358; active means well fitted curve in the direction sought with a large enough effect; an effect the other way counts as inactive or inconclusive;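 further: cell survival measured after 48 h of compound exposure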). The note with it: viability/growth inhibition; series mostly up to 46.1 µM. A digest of the protocol: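 Pre-formed 14-day tumor spheroids or adherent cells dosed and incubated 48 h, 37C, 5% CO2. Viability assessed by CellTiter-Glo.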
Wherever efficacy is given: 0% is about no effect.

For orientation: AC50 means the midpoint of the concentration-response curve, whichever way the signal moves. For the compound `C[C@@H]1O[C@@H](O[C@@H]2C=C3CC[C@@H]4[C@H](CC[C@]5(C)[C@@H](c6ccc(=O)oc6)CC[C@]45O)[C@@]3(C)CC2)[C@H](O)[C@H](O)[C@H]1O`, the efficacy in assay [1] was 35.7% (inactive). Moreover, the AC50 was 8.91 µM (active) in assay [2], 7.94 µM (active) in assay [3] and 7.94 µM (active) in assay [4]. In addition, the Potency entry in [5] was “inactive”. Moreover, in [6], the compound was called inactive. The Potency in assay [7] is 0.1 µM (active); in assay [8], 0.0248 µM (active).

For `CC(CC(C#N)(c1ccccc1)c1ccccc1)N(C)C` (stereo unspecified), the efficacy in assay [1] was 77.3% (inactive). For the same compound, the half-maximal activity concentration (AC50) in assay [2] is 15.8 µM (active); in assay [3], 14.1 µM (active); in assay [4] it was 14.1 µM (active). Besides, the Potency entry in assay [5] is “inactive”. Besides, the outcome in [6] was inactive.

Regarding `CCC1(c2cccc(O)c2)CCCCN(C)C1` (stereo unspecified), the efficacy in assay [1] was 34.9% (inactive). Also, the results for the AC50 in assay [2] and in assay [4] were 20 µM (active) and 39.8 µM (active), respectively. Besides, the result in assay [3] and in assay [6] was inactive. For the same compound, the Potency entry in assay [5], in assay [7] and in assay [8] was “inactive” in each case.

In the case of `C=CC[C@]1(O)CC[C@H]2[C@@H]3CCC4=CC(=O)CCC4=C3C=C[C@@]21C`, in [1], the efficacy is 89.4% (inactive). Besides, the half-maximal activity concentration (AC50) in assay [2] is 28.2 µM (active); in assay [4] it was 35.5 µM (active). The outcome in assay [3] and in assay [6] was inactive. In addition, the Potency result in [5] is “inactive”.

Turning to `C=CCOC(Cn1ccnc1)c1ccc(Cl)cc1Cl` (stereo unspecified), in assay [1], the efficacy was 85% (inactive). Besides, the AC50 in [2] and in assay [4] was 39.8 µM (active) each time. The outcome in [3] and in assay [6] was inactive. The Potency result in [5], in [7] and in assay [8] was “inactive” throughout.

With `CCC(=O)OC1(c2ccccc2)CCN(C)CC1`, the efficacy in [1] is 69.7% (inactive). For the same compound, the AC50 in assay [2] and in [4] was 31.6 µM (active) each time. Further, the result in assay [3] and in assay [6] was inactive. Moreover, in assay [5], the Potency result is “inactive”.

Take `CC[C@H](O)C(C[C@H](C)N(C)C)(c1ccccc1)c1ccccc1`: the efficacy in [1] was 49.4% (inactive). Besides, the AC50 in assay [2] was 11.2 µM (active); in assay [3] it was 8.91 µM (active); in assay [4], 8.91 µM (active). Also, in [5], the Potency entry was “inactive”. In addition, the outcome in [6] was inactive.

`OC(c1ccccc1)(c1ccccc1)C1CCNCC1`: in assay [1], the efficacy is 37.5% (inactive). The values for the AC50 in assay [2], in assay [3] and in assay [4] were 20 µM (active), 15.8 µM (active) and 15.8 µM (active), respectively. Besides, the Potency result in assay [5], in assay [7] and in assay [8] was “inactive” each time. Besides, the outcome in assay [6] was inactive.

On to `C#C[C@]1(O)CC[C@H]2[C@@H]3CCC4=CC(=O)CCC4=C3C=C[C@@]21CC`, for which the efficacy in assay [1] is 138% (inactive). Besides, the concentration at half-maximal activity (AC50) in assay [2] is 20 µM (active); in [3], 15.8 µM (active); in assay [4], 15.8 µM (active). Also, the Potency entry in [5], in [7] and in assay [8] was “inactive” throughout. The outcome in assay [6] was inactive.

Turning to `CC(Cc1ccccc1)NCc1ccccc1Cl` (stereo unspecified), the efficacy in assay [1] is -110% (inactive). For the same compound, the AC50 in assay [2], in assay [3] and in assay [4] was 14.1 µM (active) in each case. Also, the Potency entry in assay [5], in [7] and in assay [8] was “inactive” in each case. Moreover, the outcome in [6] was inactive.

With `O=C(N[C@@H]1N=C(c2ccccc2F)c2cccc3c2N(CC3)C1=O)c1cc2ccccc2[nH]1`, the efficacy in assay [1] was -148% (inactive). Also, the AC50 in [2] is 25.1 µM (active); in assay [3] it was 15.8 µM (active); in assay [4], 15.8 µM (active). Also, the Potency result in [5] was “inactive”. Moreover, in [6], the result was inactive.

Regarding `Cc1nnc2n1-c1sc(CCc3ccc(CC(C)C)cc3)cc1C(c1ccccc1Cl)=NC2C` (stereo unspecified), the efficacy in assay [1] is 144% (inactive). The concentration at half-maximal activity (AC50) in assay [2] is 39.8 µM (active); in assay [3] it was 31.6 µM (active); in assay [4], 31.6 µM (active). Besides, in [5], the Potency result was “inactive”. For the same compound, the result in assay [6] was inactive.

Regarding `CCN(CC)CCOC(=O)C(C)(c1ccccc1)c1ccccc1`, in [1], the efficacy was 52.6% (inactive). Also, the values for the concentration at half-maximal activity (AC50) in assay [2], in [3] and in [4] were 8.91 µM (active), 10 µM (active) and 10 µM (active), respectively. The Potency result in assay [5], in assay [7] and in assay [8] was “inactive” each time. Further, in assay [6], the compound was classed as inactive.

As to `COc1ccc2[nH]cc(CCN(C(C)C)C(C)C)c2c1`, the efficacy in assay [1] was 45.7% (inactive). Moreover, the values for the AC50 in assay [2], in [3] and in [4] were 39.8 µM (active), 31.6 µM (active) and 31.6 µM (active), respectively. The Potency result in assay [5] is “inactive”. Besides, the result in [6] was inactive.

On to `O=C(O)c1nn(Cc2ccc(Cl)cc2Cl)c2ccccc12`, for which the efficacy in assay [1] is 44.2% (inactive). The compound was called inactive in [2], in assay [9], in [4], in assay [10], in assay [12] and in assay [6]. The compound was classed as inactive in assay [18] and in assay [19]. The Potency entry in assay [11], in assay [5], in assay [15], in assay [16], in assay [17] and in [7] was “inactive” each time. Besides, the Potency result in assay [8] was “inactive”. For the same compound, the cell viability, % of control (lower = more cytotoxic) in assay [13] stood at 98.4%. Also, in assay [14], the viability (% of control) was determined as 95.1%.

As for `COP(=O)(OC)C(O)C(Cl)(Cl)Cl` (stereo unspecified), the efficacy in assay [1] is -51.3% (inactive). For the same compound, the compound was called inactive in assay [2], in assay [4], in assay [10] and in assay [6]. Also, the Potency result in assay [5], in [7] and in [8] was “inactive” in each case.

`CCCC[N+]1(C)[C@@H]2CC(OC(=O)[C@H](CO)c3ccccc3)C[C@H]1[C@@H]1O[C@@H]12` (stereo partly specified): the efficacy in [1] is -24.1% (inactive). Further, the call in assay [2], in assay [9], in assay [4], in [10] and in [6] was inactive. For the same compound, the Potency result in assay [5], in assay [7] and in assay [8] was “inactive” throughout.

Regarding `CCOC(=O)c1cncn1C(C)c1ccccc1` (stereo unspecified), the efficacy in assay [1] was 19.1% (inactive). Further, the compound was classed as inactive in [2], in assay [9], in [4], in [10] and in [6]. In addition, the Potency result in [5], in assay [7] and in assay [8] was “inactive” throughout.

In the case of `CCOC(=O)NC(O)C(Cl)(Cl)Cl` (stereo unspecified), the efficacy in [1] is 20.9% (inactive). The call in assay [2], in assay [9], in assay [4], in assay [10] and in [6] was inactive. The Potency result in [5], in assay [7] and in assay [8] was “inactive” each time.
